Screens (PubChem)
TexasRed fluor: Total Fluorescence Counterscreen for Inhibitors of the Interaction of Thyroid Hormone Receptor and Steroid Receptor Coregulator 2. AID 1479, 2009. 0.29% of 280,000 active. Potency, µM (titrated, usually from 106 µM), inactives show at the highest dose fluorescence change, negative = quenching. TRb/SRC2 Texas Red total fluorescence interference; active means well fitted curve in either direction with a large enough effect; inconclusive means small, poorly fitted or top-dose-only effect
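Human TRβ ligand-binding domain (0.6 uM) and Texas Red SRC2 peptide (20 nM) in Tris buffer with 1 uM T3 and 5% DMSO were incubated with pinned compound for 5 hr at ambient temperature. Total fluorescence was computed as S + 2P (555/632 nm).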
Tau fibril ThT: qHTS for Inhibitors of Tau Fibril Formation, Thioflavin T Binding. Microtubule-associated protein tau (Homo sapiens), P10636. recombinant tau K18 P301L, heparin-induced fibrillization, ThT fluorescence. Potency, µM (top dose mostly 57.4 µM), for the others: at the top dose activity, negative = inhibition, usual class: inhibitors. 2.1% of 270,000 active; further: nearly all actives have a fitted effect of over 55% in size
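K18 P301L tau (15 uM + 0.24 uM Alexa 594-tagged), heparin 20 uM, NaOAc pH 7, 6 h 37 C; ThT 30 uM, 1 h RT, ex 450/em 510 nm.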
TRb SRC2 PPI: qHTS for Inhibitors of the Interaction of Thyroid Hormone Receptor and Steroid Receptor Coregulator 2. Thyroid hormone receptor beta (Homo sapiens), P10828. Potency, µM (highest dose often 106 µM), inactives show at the highest dose activity change, negative = inhibition, hits mostly inhibitors. 0.065% of 280,000 active. TRbeta-SRC2 peptide binding, fluorescence polarization; receptor liganded with 1 µM T3;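 further: plate controls were bound peptide for no effect and peptide without receptor for full effect; nearly all actives have a fitted effect of over 50% in size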
Target sequence (P10828 whole entry, looked up): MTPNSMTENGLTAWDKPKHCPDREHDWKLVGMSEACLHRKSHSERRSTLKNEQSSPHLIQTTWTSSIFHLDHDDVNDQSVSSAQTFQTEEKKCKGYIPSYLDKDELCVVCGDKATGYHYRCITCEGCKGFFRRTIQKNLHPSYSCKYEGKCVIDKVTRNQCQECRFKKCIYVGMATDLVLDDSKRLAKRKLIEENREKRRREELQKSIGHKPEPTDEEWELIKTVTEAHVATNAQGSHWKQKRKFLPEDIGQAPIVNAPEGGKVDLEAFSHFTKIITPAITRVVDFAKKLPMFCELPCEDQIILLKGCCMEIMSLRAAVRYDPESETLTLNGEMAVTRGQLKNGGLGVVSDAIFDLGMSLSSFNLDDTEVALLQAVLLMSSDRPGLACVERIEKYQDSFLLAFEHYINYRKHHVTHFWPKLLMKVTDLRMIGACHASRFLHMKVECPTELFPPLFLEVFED
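Fluorescence polarization of 20 nM Texas Red SRC2 peptide (20-aa NR interaction domain) bound to 0.6 uM human TRb ligand-binding domain, with 1 uM T3, after 5 hr at ambient temperature; inhibition seen as decreased polarization.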
RGS12 GoLoco inh: qHTS Assay for Inhibitors of RGS12 GoLoco Motif Activity (Red Fluorophore); AID 880, 2007; 0.44% of 230,000 active; Potency, µM (top dose mostly 61.6 µM), for the others: at the highest dose activity, negative = inhibition, most hits filed as inhibitors; Guanine nucleotide-binding protein G(i) subunit alpha-1 (Homo sapiens), P63096; Gai1:RGS12 GoLoco peptide FP, rhodamine, 10 min; active means well fitted inhibition curve with a large enough effect, not every such curve was filed as active; inactive means no such curve, though single readings can be large or run the other way; further: nearly all actives have a fitted effect of over 30% in size
Tau fibril FP: qHTS for Inhibitors of Tau Fibril Formation, Fluorescence Polarization | Microtubule-associated protein tau (Homo sapiens), P10636 | K18 P301L tau heparin fibrillization, Alexa594 FP, 6 h | Potency, µM (titrated, usually from 57.7 µM), for the others: at the highest dose activity, negative = inhibition, usual class: inhibitors | 0.39% of 280,000 active | AID 1468, 2008; further: nearly all actives have a fitted effect of over 55% in size
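K18 P301L tau (15 uM unlabeled/0.24 uM Alexa 594-labeled, final) + compound + heparin 20 uM final; 100 mM NaOAc pH 7; 6 hr 37 C; ThT 30 uM final added, 1 hr RT; FP ex 555/em 632 nm.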
Tau fluor cs: Counterscreen qHTS for Inhibitors of Tau Fibril Formation, Fluorescence Polarization. tau K18 P301L Alexa594 fluorescence, heparin fibrillization. Potency, µM (titrated, usually from 57.7 µM), for inactives: at the top dose activity change, negative = decrease. AID 1463, 2008. 0.93% of 280,000 active; further: nearly all actives have a fitted effect of over 55% in size
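Human tau K18 P301L (15 uM unlabeled, 0.24 uM Alexa 594-labeled) in 100 mM sodium acetate pH 7 with 20 uM heparin, 6 hr at 37 C. ThT 30 uM added, 1 hr ambient; Alexa 594 FP and total fluorescence read at 555/632 nm.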
* = called active by the depositor; ? = inconclusive; . = not tested or not shown; ! = not active in a repeat; [ ] = another dose, or the depositor's remark. An excerpt weighted towards active compounds, which were near 3.2% of everything screened. Unless noted, the call rests on the fitted dose curve; in most records, active means well fitted curve in the direction sought with a large enough effect; inconclusive means small, poorly fitted or top-dose-only effect, or another doubt; inactive means no such curve, though single readings can be large; an effect the other way counts as inactive or inconclusive. Unless noted, on the % scale 0 is the no-effect control and ±100 the full control effect; potency means the concentration at half of the fitted maximal effect.

SMILES	TexasRed fluor	Tau fibril ThT	TRb SRC2 PPI	RGS12 GoLoco inh	Tau fibril FP	Tau fluor cs
O=C1C(=C2SCCCS2)CC/C1=C\c1ccc(F)cc1	-0.7%	1.12µM*	-5.0%	2.6%	-4.8%	-3.0%
Cc1cc(C)c2c(n1)sc1c(O)cc(=O)[nH]c12	-0.2%	-15.4%	-20.1%	11.9%	-9.0%	-7.8%
Cc1cccc(-n2c(O)c(C=Nc3cccc(O)c3)c3ccccc3c2=O)n1	0.2%	-13.3%	7.0%	4.6%	-1.5%	-20.4%
Cc1ccc(C(=O)NC2=NC(c3ccc(C)cc3)CC(=O)N2)cc1 (stereo unspecified)	251µM*[quencher]	5.1%	-23.5%	.	-3.2%	6.6%
CCOc1ccc(/C=C2\SC(=S)N(C)C2=O)cc1OC	-2.2%	?	-7.4%	1.4%	-6.4%	-14.3%
CCCCn1c(N)c(-c2nc3ccccc3s2)c2c([N+](=O)[O-])nn(C)c(=O)c21	0.3%	14.1µM*	5.6%	-2.2%	8.2%	?
CC(C)C(=O)N[C@H]1CCCN1C(=O)/C=C\c1ccccc1	-1.0%[11.2 µM]	-5.8%[11.5 µM]	1.0%[11.2 µM]	.	-4.2%[11.6 µM]	-6.6%[11.6 µM]
O=C(/C(N=Nc1cccc([N+](=O)[O-])c1)=C(/O)c1ccc(Br)cc1)C(F)(F)F	-0.3%	25.1µM*	-0.8%	3.4%	8.0%	15.8µM*[quencher]
Oc1cc2c(cc1O)C(c1ccccc1)CNCC2 (stereo unspecified)	-4.4%	?	2.1%	-21.0%	?	?
COc1ccc2nc(/C(C#N)=C\c3ccc(Oc4ccc([N+](=O)[O-])cn4)cc3)[nH]c2c1	-4.7%	5.01µM*	1.3%	130.4%	-13.2%	?
Cc1c(C#N)c(O)n(CCO)c(=O)c1N=Nc1ccccc1	-2.6%	12.6µM*	-3.3%	-9.7%	-3.1%	-6.6%
Nc1ccc(Oc2ccc3nc(-c4ccccc4)c(-c4ccccc4)nc3c2)cc1	-1.5%	-9.4%	-12.9%	6.5%	11.0%	14.1µM*[quencher]
Nc1ccc(-c2nc3ccc(-c4nc5ccc(N)cc5[nH]4)cc3[nH]2)cc1	44.7µM*[quencher]	12.6µM*	7.1%	16.1%	10.3%	12.6µM*[quencher]
Cc1ccc(NC(=O)C(OC(=O)c2ccc(NC(N)=O)cc2)c2ccccc2)cc1Cl (stereo unspecified)	-15.6%	?	2.5%	0.6%	12.6µM*	?
COc1ccc(Nc2nc(OC)nc(N3CCOCC3)n2)cc1	-2.1%	-17.5%	2.5%	12.5%	-6.3%	-17.4%
COc1ccc2occ(C(=O)c3ccccc3)c2c1	-6.1%	-4.0%	0.7%	-3.6%	-1.8%	-1.6%
COc1cc2c(cc1OC)C(CCN)=NCC2	.	.	.	-4.1%[14.2 µM]	.	.
COc1cccc(Nc2nc(-c3ccc4c(c3)OCCO4)cs2)c1	-3.8%	7.08µM*	-0.7%	13.3%	-8.4%	11.2µM*[quencher]
O=C(Cc1cccs1)NC1C(=O)N2C(C(=O)[O-])=C(C[n+]3ccccc3)CSC12 (stereo unspecified)	1.5%	15.8µM*	8.0%	18.2%	?	-23.8%
CCS(=O)(=O)c1ncc(Cl)c(C(=O)N2CCN(c3cccc(Cl)c3)CC2)n1	-11.7%	?	4.2%	.	-20.1%	-2.6%
O=C(O)CCC(=O)Nc1ccc(N=Nc2ccccc2)cc1	-1.6%	?	-4.2%	4.8%	-3.7%	-4.3%
